Measurements reported in PubChem BioAssay (NCATS).
Inconclusive results are not listed. Activity calls are given as the source filed them. The call rests on the fitted dose curve; in most records, active means well fitted inhibition curve with a large enough effect; inconclusive means small, poorly fitted or top-dose-only effect; inactive means flat fitted curve, though single readings scatter.

Test system: CRL-7250
Test: qHTS assay to identify novel small-molecules to repurpose for Merkel cell carcinoma treatment (AID 1296009); further: nearly all actives have a fitted effect of over 60% in size
Conditions: MCC and control cell lines, CellTiter-Glo viability, 72 h; at 44.8 µM (top of the series) unless noted
Method in brief: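 After compound transfer in DMSO, plates were kept 72 hr at 37 degree celsius. Luminescent ATP signal from CellTiter-Glo served as viability measure, normalized against DMSO and no-cell controls.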

| SMILES | outcome |
| --- | --- |
| N[C@@H](Cc1c[nH]c2ccc(O)cc12)C(=O)O | inactive |
| CC(C(O)c1ccc(O)cc1)N1CCC(Cc2ccccc2)CC1 (stereo unspecified) | inactive [at 17.4 µM] |
| N[C@@H](CSSC[C@H](N)C(=O)O)C(=O)O | inactive [at 0.588 µM] |
| CN1C[C@H](C(=O)N[C@]2(C)O[C@@]3(O)[C@@H]4CCCN4C(=O)[C@H](Cc4ccccc4)N3C2=O)C[C@@H]2c3cccc4[nH]cc(c34)C[C@H]21 | inactive |
| Cl/C(=C\n1cncn1)c1ccc(Cl)cc1Cl | inactive |
| CC[N+](CC)(CC)CCOC(=O)C(C1CCCC1)C1CCCC1 | inactive |
| CC1(C)[C@@H]2CC[C@@]1(C)C(=O)C2 | inactive |
| CCC(=O)O[C@]1(C(=O)CCl)[C@@H](C)C[C@H]2[C@@H]3CCC4=CC(=O)C=C[C@]4(C)[C@@]3(F)[C@@H](O)C[C@@]21C | inactive |
| CC1(C)CO[C@@H](CC(=O)O)CN1 | inactive |
| CCC(=O)O[C@]1(C(=O)SCF)[C@H](C)C[C@H]2[C@@H]3C[C@H](F)C4=CC(=O)C=C[C@]4(C)[C@@]3(F)[C@@H](O)C[C@@]21C | inactive |
| CCn1cc(C(=O)O)c(=O)c2cc(F)c(N3CCN(C)CC3)cc21 | inactive [at 17.4 µM] |
| C=C1c2cccc(O)c2C(O)=C2C(=O)[C@]3(O)C(O)=C(C(N)=O)C(=O)[C@@H](N(C)C)[C@@H]3[C@@H](O)[C@H]12 | inactive |
| O=C(c1ccc(F)cc1)C1CCN(CCn2c(=O)[nH]c3ccccc3c2=O)CC1 | inactive |
| CN(C)[C@@H](CCOc1cccc2ccccc12)c1ccccc1 | inactive |
| CCCCCC(N)=O | inactive |
| NCCc1cnc[nH]1 | inactive |
| OC(C#CCN1CCCC1)(c1ccccc1)c1ccccc1 | inactive |
| C[C@@H]1CC[C@@]2(OC1)O[C@H]1C[C@H]3[C@@H]4CC[C@H]5C[C@@H](O)CC[C@]5(C)[C@H]4CC(=O)[C@]3(C)[C@H]1[C@@H]2C | inactive [at 4.96 µM] |
| Nc1c2c(nc3ccccc13)CCCC2 | inactive |
| CCCCCCCCCCCCOS(=O)(=O)O | inactive |
| O=C1[C@H]2CCCC[C@H]2C(=O)N1CCCCN1CCN(c2nsc3ccccc23)CC1 | inactive |
